Results on six compounds are retold here after PubChem BioAssay (Tox21).

A short description of assay [1]: qHTS assay for small molecule agonists of the p53 signaling pathway - cell viability (AID 651633; calls by dose curve; further: nearly all actives have a fitted effect of over 30% in size; further: potency means the concentration at half of the fitted maximal effect). A digest of the protocol: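 p53RE-bla cells, seeded at 4,000 per well and rested 5 h at 37 C/5% CO2, received compounds in DMSO for 16 h at 37 C. CellTiter-Glo was then added, and luminescence was read after 30 min at room temperature to gauge cytotoxicity.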
On the technique in general: Quantitative high-throughput screening tests each substance at several concentrations.

The nature of assay [2]: qHTS assay to test for compound auto fluorescence at 460 nm (blue) in HEK293 cells (AID 720678). Further: on the % scale 0 is the no-effect control and ±100 the full control effect. The procedure, abridged:
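Blue-channel (Ex/Em 405/460 nm) intensity measured in HEK293 cultures after overnight compound exposure at 37C; signal expressed relative to triamterene. Cells plated 2,000 per well in 10% dialyzed FBS medium and allowed 4-5 hr to attach.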

The nature of assay [3]: qHTS assay to test for compound auto fluorescence at 535 nm (green) in HEK293 cells (AID 720680). Further: on the % scale 0 is the no-effect control and ±100 the full control effect.
A short description of assay [4]: qHTS assay to test for compound auto fluorescence at 590 nm (red) in HepG2 cell free culture (AID 720684). Further: on the % scale 0 is the no-effect control and ±100 the full control effect. The procedure, abridged:
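Ex 540 / Em 590 nm read of compound in cell-free MEM (10% FBS). Rose Bengal sodium reference.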

The nature of assay [5]: qHTS assay for identifying genotoxic compounds that show differential cytotoxicity against isogenic chicken DT40 cell lines with known DNA damage response pathways - wild type cell line (AID 743012). Further: nearly all actives have a fitted effect of over 60% in size. Further: potency means the concentration at half of the fitted maximal effect. A digest of the protocol:
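Viability of DNA repair-proficient chicken DT40 cells was assessed by CellTiter-Glo luminescence following 40 h compound exposure at 37 C/5% CO2.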

Assay [6] in a line: qHTS assay for identifying genotoxic compounds that show differential cytotoxicity against isogenic chicken DT40 cell lines with known DNA damage response pathways - Rev3 mutant cell line (AID 743014). Further: nearly all actives have a fitted effect of over 55% in size. Further: potency means the concentration at half of the fitted maximal effect.
The nature of assay [7]: qHTS assay to identify small molecule antagonists of the androgen receptor (AR) signaling pathway using the MDA cell line - cell viability counter screen (AID 743041; further: nearly all actives have a fitted effect of over 45% in size; further: potency means the concentration at half of the fitted maximal effect). The procedure, abridged:
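In this qHTS counter assay, fluorescence intensity after CellTiter-Fluor addition indicated viability of MDA-kb2 AR-luc cells given compounds and R1881 for 16 h at 37C.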

Assay [8] can be described thus: qHTS assay to identify small molecule antagonists of the thyroid receptor (TR) signaling pathway - cell viability counter screen (AID 743064). Further: nearly all actives have a fitted effect of over 50% in size. Further: potency means the concentration at half of the fitted maximal effect. A digest of the protocol:
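Counter screen for cytotoxicity: compound plus T3 (1 nM final) on GH3.TRE-Luc cells, 23.5 h at 37 °C, then fluorescence viability readout with CellTiter-Fluor.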

The nature of assay [9]: qHTS assay to identify small molecule that activate the aryl hydrocarbon receptor (AhR) signaling pathway - cell viability counter screen (AID 743086). Further: nearly all actives have a fitted effect of over 45% in size. Further: potency means the concentration at half of the fitted maximal effect. The procedure, abridged:
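HepG2-AhR-luc (HG2L7.5c1) cells, 4000/well, were preincubated 5 h at 37C, exposed to compound in qHTS format for 24 hr at 37C, then given CellTiter-Fluor for 30 min; viability was read as fluorescence in the reporter wells.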

Assay [10] has as its target Peroxisome proliferator-activated receptor gamma (Homo sapiens) (UniProt P37231). Kind of assay: qHTS assay to identify small molecule agonists of the peroxisome proliferator-activated receptor gamma (PPARg) signaling pathway (AID 743094; active means well fitted activation curve with a large enough effect in the signal ratio in the repeat runs, not every such curve was filed as active; inconclusive means weak or mixed curves, or effect the other way; inactive means no such curve, though single readings can be large or run the other way; the % refers to the signal ratio; further: potency means the concentration at half of the fitted maximal effect). The procedure, abridged:
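Agonism was assessed in a beta-lactamase reporter system, HEK293H cells with a stably integrated UAS-bla construct under PPARg control; the 17 h treatment at 37C preceded a 1 h room-temperature FRET substrate read.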

The target in assay [11] is Nuclear receptor subfamily 1 group I member 2 (Rattus norvegicus) (UniProt Q9R1A7). The assay is described as follows: Rat pregnane X receptor (rPXR) activation by small molecules, qHTS assay (AID 1346983). Further: on the % scale 0 is the no-effect control and ±100 the full control effect; nearly all actives have a fitted effect of over 20% in size. The note with it: rPXR luciferase reporter cells, One-Glo luminescence, 24 h; max activation: stronger effect = higher value. The procedure, abridged:
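Cell-based rPXR luciferase reporter assay, 2,000 cells per well, rested 5hr at 37 C before compound addition in DMSO, then 24 hr at 37 C. One-Glo reagent was added and luminescence read after 30 min at room temperature.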

The target in assay [12] is Nuclear receptor subfamily 1 group I member 2 (Homo sapiens) (UniProt O75469). The assay is described as follows: CYP3A4 induction through human pregnane X receptor (PXR) by small molecules, qHTS assay (AID 1346984). Further: nearly all actives have a fitted effect of over 40% in size. Further: potency means the concentration at half of the fitted maximal effect. The procedure, abridged:
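Cells (DPX-2; HepG2 with PXR element plus CYP3A4-promoter luciferase) settled 5hr, then were treated 24hr at 37C. A 3hr, 3uM-final Luciferin-IPA step preceded luminescence measurement with One-Glo.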

Assay [13] shares this target. Kind of assay: Human pregnane X receptor (PXR) activation by small molecules, qHTS assay (AID 1346985). Further: nearly all actives have a fitted effect of over 40% in size. Further: potency means the concentration at half of the fitted maximal effect. A digest of the protocol:
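DPX-2 cells (HepG2 co-transfected with a PXR response element and a CYP3A4-promoter luciferase construct) were seeded at 2,000 per well, rested 5 hr at 37C, then exposed to DMSO-dissolved compounds for 24 hr. Activation was read as luciferase luminescence.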

A short description of assay [14]: qHTS assay to test for compound auto fluorescence at 590 nm (red) in HEK293 cells (AID 720679). Further: on the % scale 0 is the no-effect control and ±100 the full control effect. The procedure, abridged:
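Red-channel autofluorescence (Ex/Em 540/590 nm; Rose Bengal sodium reference) was measured after overnight 37C, 5% CO2 exposure of attached HEK293 cells, 2,000 per well in medium with 10% dialyzed FBS.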

The target of assay [15] is Glucocorticoid receptor (Homo sapiens) (UniProt P04150). Kind of assay: qHTS assay to identify small molecule agonists of the glucocorticoid receptor (GR) signaling pathway (AID 720691; active means well fitted activation curve with a large enough effect in the signal ratio in the repeat runs, not every such curve was filed as active; inconclusive means weak or mixed curves, or effect the other way; inactive means no such curve, though single readings can be large or run the other way; the % refers to the signal ratio; further: on the % scale 0 is the no-effect control and ±100 the full control effect). The procedure, abridged:
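Compounds in DMSO, alongside positive controls, were added to GR-bla HeLa reporter cells and incubated 18 h at 37 C; GRE-driven beta-lactamase was detected by fluorescence after 2 h with FRET substrate at room temperature.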

Assay [16] is described as follows: qHTS assay to identify small molecule antagonists of the androgen receptor (AR) signaling pathway - cell viability counter screen (AID 743033; further: nearly all actives have a fitted effect of over 45% in size; further: potency means the concentration at half of the fitted maximal effect).
Assay [17] concerns the target Estrogen receptor (Homo sapiens) (UniProt P03372). Kind of assay: qHTS assay to identify small molecule agonists of the estrogen receptor alpha (ER-alpha) signaling pathway (AID 743075; calls by dose curve;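 further: HEK293 GripTite cells with ER-alpha and UAS-driven beta-lactamase reporter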; further: potency means the concentration at half of the fitted maximal effect).
Assay [18] shares this target. Kind of assay: qHTS assay to identify small molecule agonists of the estrogen receptor alpha (ER-alpha) signaling pathway using the BG1 cell line (AID 743079). Further: on the % scale 0 is the no-effect control and ±100 the full control effect; nearly all actives have a fitted effect of over 20% in size.
A short description of assay [19]: qHTS assay to identify small molecule antagonists of the estrogen receptor alpha (ER-alpha) signaling pathway using the BG1 cell line (AID 743080; calls by dose curve;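 further: BG1 cells stimulated with 17beta-estradiol alongside compound; series mostly up to about 70 µM; on the % scale 0 is the no-effect control and ±100 the full control effect; nearly all actives have a fitted effect of over 25% in size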). A digest of the protocol:
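Luciferase inhibition measured with ONE-Glo after 30 min at RT in BG1Luc4E2 cells given test compounds and 17beta-estradiol for 21.5 h at 37 C; CellTiter-Fluor viability read in the same wells beforehand.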

The nature of assay [20]: qHTS assay for small molecule agonists of the p53 signaling pathway (AID 651631; calls by dose curve; further: potency means the concentration at half of the fitted maximal effect; nearly all actives have a fitted effect of over 15% in size). The procedure, abridged:
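Stably transfected HCT-116 cells (beta-lactamase behind p53 response elements) get compounds after a 5 h settling period; 16 h later at 37 °C, FRET substrate is loaded and fluorescence read after 2 h.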

Unmarked numbers belong to inactive results. Calls of active or inactive are those of the source. Unless noted, the call rests on the fitted dose curve; in most records, active means well fitted curve in the direction sought with a large enough effect in the repeat runs; inconclusive means weak or mixed curves; inactive means no such curve, though single readings can be large; an effect the other way counts as inactive or inconclusive.

Sequence of Nuclear receptor subfamily 1 group I member 2 (Rattus norvegicus) (Q9R1A7 whole entry, looked up): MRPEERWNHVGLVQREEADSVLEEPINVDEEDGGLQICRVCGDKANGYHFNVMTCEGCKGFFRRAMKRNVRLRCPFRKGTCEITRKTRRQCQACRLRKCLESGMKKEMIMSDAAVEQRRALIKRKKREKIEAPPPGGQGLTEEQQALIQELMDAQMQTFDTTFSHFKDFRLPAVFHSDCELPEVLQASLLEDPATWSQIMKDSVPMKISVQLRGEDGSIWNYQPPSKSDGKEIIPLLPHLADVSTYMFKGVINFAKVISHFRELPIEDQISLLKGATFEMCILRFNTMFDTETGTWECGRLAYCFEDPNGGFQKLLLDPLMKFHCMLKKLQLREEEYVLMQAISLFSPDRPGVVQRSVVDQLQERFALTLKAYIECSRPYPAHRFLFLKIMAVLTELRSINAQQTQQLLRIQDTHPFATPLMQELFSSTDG
Sequence of Estrogen receptor (Homo sapiens) (P03372 whole entry, looked up): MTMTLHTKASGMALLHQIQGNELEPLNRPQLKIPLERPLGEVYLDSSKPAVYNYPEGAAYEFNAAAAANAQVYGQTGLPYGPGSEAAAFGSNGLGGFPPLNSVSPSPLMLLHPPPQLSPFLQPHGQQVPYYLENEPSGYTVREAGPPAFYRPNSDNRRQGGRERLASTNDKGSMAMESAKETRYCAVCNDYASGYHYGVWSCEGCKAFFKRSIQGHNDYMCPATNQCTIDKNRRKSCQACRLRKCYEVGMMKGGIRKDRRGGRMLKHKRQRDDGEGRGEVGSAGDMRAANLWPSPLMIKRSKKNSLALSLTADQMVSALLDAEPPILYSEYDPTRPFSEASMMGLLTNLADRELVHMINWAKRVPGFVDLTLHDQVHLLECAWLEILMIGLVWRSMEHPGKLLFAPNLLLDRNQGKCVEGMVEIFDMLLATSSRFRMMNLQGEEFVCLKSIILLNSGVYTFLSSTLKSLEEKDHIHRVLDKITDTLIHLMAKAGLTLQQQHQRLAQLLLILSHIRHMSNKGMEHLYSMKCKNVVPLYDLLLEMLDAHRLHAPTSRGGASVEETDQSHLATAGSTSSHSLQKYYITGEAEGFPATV
Sequence of Peroxisome proliferator-activated receptor gamma (Homo sapiens) (P37231 whole entry, looked up): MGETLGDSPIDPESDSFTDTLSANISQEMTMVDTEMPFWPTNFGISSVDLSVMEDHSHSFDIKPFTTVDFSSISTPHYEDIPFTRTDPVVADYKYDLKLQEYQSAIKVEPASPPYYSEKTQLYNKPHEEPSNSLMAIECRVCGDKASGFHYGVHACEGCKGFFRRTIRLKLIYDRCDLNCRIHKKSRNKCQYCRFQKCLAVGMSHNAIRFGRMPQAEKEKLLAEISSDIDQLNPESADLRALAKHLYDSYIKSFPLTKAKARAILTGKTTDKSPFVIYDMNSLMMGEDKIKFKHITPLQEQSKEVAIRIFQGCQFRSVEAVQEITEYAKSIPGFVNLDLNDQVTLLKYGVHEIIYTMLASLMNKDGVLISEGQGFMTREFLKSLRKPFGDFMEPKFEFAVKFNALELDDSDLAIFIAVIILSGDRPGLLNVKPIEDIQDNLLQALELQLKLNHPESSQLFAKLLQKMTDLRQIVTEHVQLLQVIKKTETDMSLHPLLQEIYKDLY
Sequence of Glucocorticoid receptor (Homo sapiens) (P04150 whole entry, looked up): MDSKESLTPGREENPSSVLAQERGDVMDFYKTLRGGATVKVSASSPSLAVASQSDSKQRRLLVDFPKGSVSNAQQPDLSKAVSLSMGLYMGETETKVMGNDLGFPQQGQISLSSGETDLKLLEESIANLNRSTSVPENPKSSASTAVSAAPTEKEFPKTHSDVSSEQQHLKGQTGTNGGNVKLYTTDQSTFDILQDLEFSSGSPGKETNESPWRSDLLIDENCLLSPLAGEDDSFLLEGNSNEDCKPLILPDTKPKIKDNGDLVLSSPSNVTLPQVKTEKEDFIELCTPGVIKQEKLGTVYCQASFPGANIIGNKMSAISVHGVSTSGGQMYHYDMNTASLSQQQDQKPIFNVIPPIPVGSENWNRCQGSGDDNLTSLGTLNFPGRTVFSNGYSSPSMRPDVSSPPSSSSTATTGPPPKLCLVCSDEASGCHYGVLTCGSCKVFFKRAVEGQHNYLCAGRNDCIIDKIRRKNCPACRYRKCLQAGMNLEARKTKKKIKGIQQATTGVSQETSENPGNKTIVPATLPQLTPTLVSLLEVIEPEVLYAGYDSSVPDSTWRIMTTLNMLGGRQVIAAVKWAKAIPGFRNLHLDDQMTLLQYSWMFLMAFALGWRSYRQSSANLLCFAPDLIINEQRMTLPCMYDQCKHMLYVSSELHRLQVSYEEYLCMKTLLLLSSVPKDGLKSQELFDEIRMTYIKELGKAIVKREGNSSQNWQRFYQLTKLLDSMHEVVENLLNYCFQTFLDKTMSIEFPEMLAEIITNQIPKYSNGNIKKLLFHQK

`C=CCN1CC[C@]23c4c5ccc(O)c4O[C@H]2[C@@H](O)C=C[C@H]3[C@H]1C5`: the Potency entry in assay [1], in assay [2], in [3], in assay [5], in assay [6] and in [7] was “inactive” in each case. Moreover, the Potency result in assay [8], in assay [9], in assay [10], in [12] and in [13] was “inactive” throughout. The compound was called inactive in [4]. The max activation in assay [11] is -1.77%.

Take `OC[C@@H](O)[C@H]1O[C@@H]2O[C@@H](C(Cl)(Cl)Cl)O[C@@H]2[C@H]1O`: the Potency result in assay [2], in assay [3], in [15], in assay [6], in [16] and in assay [7] was “inactive” each time. Also, the Potency entry in assay [8], in [17], in assay [18], in assay [19], in assay [9] and in assay [10] was “inactive” each time. Moreover, the Potency entry in assay [12] and in [13] was “inactive” each time. Besides, the compound was called inactive in [14] and in assay [4]. In addition, in assay [11], the max activation is -2%.

In the case of `N#CC1(N2CCCCC2)CCCCC1`, the Potency entry in [1], in [2], in assay [3], in assay [15], in [5] and in assay [6] was “inactive” each time. Besides, the Potency entry in assay [7], in [8], in assay [17], in assay [18], in assay [19] and in assay [9] was “inactive” in each case. For the same compound, the Potency entry in [10], in assay [12] and in [13] was “inactive” throughout. Besides, the outcome in [14] and in [4] was inactive. Also, the max activation in assay [11] is -1.32%.

On to `CNC(=O)Oc1ccccc1C(=O)Nc1ccccc1`, for which the Potency entry in assay [1], in [2], in [3], in assay [15], in assay [7] and in [8] was “inactive” throughout. Further, the Potency result in assay [17], in assay [9] and in [10] was “inactive” in each case. Moreover, the call in assay [14] was inactive. Besides, the values for the Potency in [5], in assay [12] and in [13] were 29.8 µM (active), 14.1 µM (active) and 22.4 µM (active), respectively. Also, the max activation in assay [11] is -3.26%.

As for `[H+].[H+].[Hg+2].[O-]B([O-])[O-].[c-]1ccccc1`, the Potency in assay [20] was 1.33 µM (active); in assay [1], 0.668 µM (active); in [6], 0.531 µM (active); in assay [16] it was 9.52 µM (active); in [7], 13.3 µM (active); in [8], 1.06 µM (active). Further, the Potency was 30.1 µM [inconclusive] (active) in [17], 21.1 µM (active) in assay [9] and 19 µM (active) in [10]. In addition, the Potency entry in [2], in assay [3] and in assay [12] was “inactive” each time. Also, the result in assay [14] and in assay [4] was inactive. Moreover, in assay [11], the max activation was -22%.

With `CCCC(C)(COC(N)=O)COC(=O)NC1CC1` (centres undefined), the Potency result in assay [1], in [3], in assay [15], in assay [5], in [6] and in [7] was “inactive” each time. The Potency result in assay [8], in assay [17], in assay [18], in [19], in assay [9] and in assay [10] was “inactive” each time. Moreover, the Potency result in assay [12] and in assay [13] was “inactive” throughout. The compound was called inactive in assay [14] and in [4]. Besides, in assay [11], the max activation is -2.91%.
